Source: PubChem BioAssay
Calls of active or inactive are those of the source.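 How the source made its calls, unless noted: active means NADPH fluorescence slope more negative than the mean of all samples by about 3 SD, 99.7% confidence; inactive means the rest.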

What was measured:
[1] = inhibitors of TNFa-induced NFkB p65 translocation, primary screen, imaging, HUVEC, MLSMR starter and 10KST1 sets (AID 438;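 active means inhibition above 20% together with a positive visual image hit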;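 further: compound added about 3h40 before a 20 min TNFalpha stimulation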;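 on inhibition: signal is the nuclear over cytoplasmic p65 intensity ratio per well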); details: HUVEC TNFa-induced p65 nuclear translocation; cell count: measured here: nuclei count (cytotoxicity indicator), at 2.08 µM; inhibition: at 2 µM, stronger effect = higher value, 0% TNFa-plus-vehicle, 100% no-TNFa wells
[2] = reduction of polyQ htt aggregates in cells – imaging, exon1htt(103Q)mCFP cells, high-content imaging, primary screen (AID 483;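 active means visual image review flags a hit and inhibition of aggregation exceeds 20%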;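 further: compound exposure lasted 3 days before fixation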;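 on nuclei count: percent of the per-plate median nuclei count of sample wells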); details: exon1htt(103Q)mCFP cell line, aggregate imaging, at 2 µM; inhibition of aggregation: stronger effect = higher value; nuclei count: measured here: cell count, toxicity
[3] = endothelial E-selectin expression blockers – imaging, HUVEC, immunofluorescence, MLSMR starter and 10KST1 sets, primary screen (AID 487;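 active means visually confirmed hit in the image check and inhibition above 20%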;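 on inhibition: signal is fraction of cell area covered by stained E-selectin grains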;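 on nuclei count: 100% = median nuclei count of all wells on the same plate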); details: HUVEC TNFalpha-induced E-selectin immunofluorescence imaging, at 2 µM; inhibition: stronger effect = higher value; nuclei count: measured here: cell number, toxicity
[4] = Primary imaging screen for DUSP6 inhibitors that restore phospho-Erk in transfected HeLa cells, chemical complementation (AID 609;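 active means compounds giving at least 50% inhibition in the cell-based MKP-3 phosphatase rescue imaging test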;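 on inhibition: phospho-Erk level distribution per well compared with pooled transfected vehicle control wells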); details: HeLa MKP-3 transfected, phospho-Erk imaging KS statistic, at 10 µM, cells stimulated with TPA for 15 min
[5] = biological target: Dual specificity protein phosphatase 6 (Homo sapiens) (UniProt Q16828); assay: as above; details: HeLa MKP-3 transfected, phospho-Erk imaging KS statistic; at 10 µM; stronger effect = higher value; cells stimulated with TPA for 15 min
[6] = biological target: Voltage-gated potassium channel subunit beta-2 (Rattus norvegicus) (UniProt P62483); assay: inhibitors of rat Kvbeta2 reductase activity – biochemical, NADPH fluorescence, primary screen (AID 622;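 active means fluorescence slope higher than the sample average by over 3 SD, cut at about -0.22 in these data, passing the limit was not always enough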;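 further: slope of raw intensity against log time taken from 70 to 1610 s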); details: recombinant KvBeta, 4-cyanobenzaldehyde reduction, at 10 µM, stronger effect = higher value
[7] = biological target: Voltage-gated potassium channel subunit beta-2 (Rattus norvegicus) (UniProt P62483); assay: enhancers of rat Kvbeta2 NADPH turnover – biochemical, NADPH fluorescence, primary screen (AID 623); details: Recombinant KvBeta, NADPH fluorescence decrease slope, 10 min; at 10 µM; stronger effect = lower value;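 further: fluorescence intensity change per second fitted from 20 to 320 s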
[8] = biological target: Alpha-2C adrenergic receptor (Homo sapiens) (UniProt P18825); assay: compounds altering alpha2C-coupled GIRK flux – cell-based, HEK293 alpha2C/GIRK1/2, thallium flux, primary screen (AID 624;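 active means fluorescence slope after compound addition differing from the mean of all screened samples at 99.7% confidence, in either direction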;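 further: slope of fluorescence ratio to pre-addition baseline per second over 15 to 24 s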); details: thallium flux BTC fluorescence, at 10 µM, actives lie on both sides
[9] = biological target: Muscarinic acetylcholine receptor M4 (Homo sapiens) (UniProt P08173); assay: M4-linked GIRK flux change, two-sided – cell-based, HEK293 M4/GIRK, thallium flux, BTC-AM, M4 allosteric agonist project, primary screen (AID 625;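 active means fluorescence slope after compound addition differing from the mean of all tested samples at 99.7% confidence, mostly higher but some lower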;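 further: thallium influx through GIRK channels coupled to M4 in HEK293 cells with BTC-AM dye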); details: at 10 µM, actives lie on both sides
[10] = inhibitors of larval lipid processing in zebrafish, primary screen, whole organism, PED6 fluorescence, gall bladder and intestine (AID 686;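 active means a full or partial loss of lipid-probe fluorescence in the fish gall bladder, intestine or both, judged by eye; inactive means no fluorescence loss, or compound toxic to the fish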;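 further: larvae 5 to 7 days old with five fish per well; signal comes from phospholipase A2 cleavage of quenched PED6 carried via bile; overnight exposure to compound and PED6 before scoring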); details: Zebrafish larvae PED6 lipid processing, fluorescence scoring; screened at 20 µM (by protocol)
[11] = loss of swimming-algae plug formation – whole organism, Chlamydomonas reinhardtii, WT vs cilia-less mutant, absorbance, 96-well, primary screen (AID 463189;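 active means inhibition at or above 50% relative to wild type and mutant plate controls; inactive means inhibition below 50%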;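 further: 0% = wild type cc124 cells in DMSO and 100% = ciliumless bld1 mutant cells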); details: Chlamydomonas reinhardtii gravitaxis, OD600 absorbance, 2 days; at 10 µM; stronger effect = higher value
[12] = blockers of RIG-like receptor reporter activation – cell-based, Sendai virus stimulus, luciferase, 10K MLSCN set, TLR/RLR signaling modifier project, primary screen (AID 602276;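 active means inhibition at or above 50% at 10 µM; inactive means inhibition below 50%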;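 further: firefly luciferase from ISG56 promoter only with Renilla not read in this screen; 0% = Sendai virus plus DMSO and 100% = medium plus DMSO without virus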); details: HEK293 RL24 IRF3 luciferase reporter, at 10 µM, stronger effect = higher value
[13] = TLR3 IRF3 reporter activation blockers – cell-based, poly I:C stimulus, luciferase, 10K MLSCN set, primary screen (AID 602277;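 active means inhibition of the reporter signal at or above 50%; inactive means inhibition below 50%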); details: HEK293-TLR3 RL24 IRF3 luciferase reporter, at 10 µM, stronger effect = higher value
[14] = measured here: cell density z-score
[15] = measured here: nuclear c-Myc green intensity z-score
[16] = measured here: nuclear pErk red intensity z-score, stronger effect = higher value

Dual specificity protein phosphatase 6 (Homo sapiens), sequence (Q16828 whole entry, looked up): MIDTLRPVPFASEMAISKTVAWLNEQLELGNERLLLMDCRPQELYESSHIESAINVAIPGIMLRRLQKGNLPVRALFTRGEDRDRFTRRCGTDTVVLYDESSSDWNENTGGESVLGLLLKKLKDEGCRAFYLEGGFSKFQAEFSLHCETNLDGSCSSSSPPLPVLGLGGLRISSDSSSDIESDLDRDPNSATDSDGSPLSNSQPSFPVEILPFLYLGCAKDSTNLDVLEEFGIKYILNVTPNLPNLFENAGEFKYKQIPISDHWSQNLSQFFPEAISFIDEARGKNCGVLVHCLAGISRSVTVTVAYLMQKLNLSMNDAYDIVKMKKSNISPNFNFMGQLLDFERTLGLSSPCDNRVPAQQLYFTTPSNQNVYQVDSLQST
Alpha-2C adrenergic receptor (Homo sapiens), sequence (P18825 whole entry, looked up): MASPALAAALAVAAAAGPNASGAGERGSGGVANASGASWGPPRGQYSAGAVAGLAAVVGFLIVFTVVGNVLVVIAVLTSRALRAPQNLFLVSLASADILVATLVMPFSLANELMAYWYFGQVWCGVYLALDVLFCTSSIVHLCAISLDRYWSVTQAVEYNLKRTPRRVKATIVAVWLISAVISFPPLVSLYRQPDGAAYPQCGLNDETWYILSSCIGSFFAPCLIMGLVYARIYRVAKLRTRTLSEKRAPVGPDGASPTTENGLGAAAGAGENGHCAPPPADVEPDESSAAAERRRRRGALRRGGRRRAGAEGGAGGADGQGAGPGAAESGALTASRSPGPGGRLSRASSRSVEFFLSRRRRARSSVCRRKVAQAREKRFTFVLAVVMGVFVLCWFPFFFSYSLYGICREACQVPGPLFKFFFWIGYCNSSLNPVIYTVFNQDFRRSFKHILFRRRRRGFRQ
Muscarinic acetylcholine receptor M4 (Homo sapiens), sequence (P08173 whole entry, looked up): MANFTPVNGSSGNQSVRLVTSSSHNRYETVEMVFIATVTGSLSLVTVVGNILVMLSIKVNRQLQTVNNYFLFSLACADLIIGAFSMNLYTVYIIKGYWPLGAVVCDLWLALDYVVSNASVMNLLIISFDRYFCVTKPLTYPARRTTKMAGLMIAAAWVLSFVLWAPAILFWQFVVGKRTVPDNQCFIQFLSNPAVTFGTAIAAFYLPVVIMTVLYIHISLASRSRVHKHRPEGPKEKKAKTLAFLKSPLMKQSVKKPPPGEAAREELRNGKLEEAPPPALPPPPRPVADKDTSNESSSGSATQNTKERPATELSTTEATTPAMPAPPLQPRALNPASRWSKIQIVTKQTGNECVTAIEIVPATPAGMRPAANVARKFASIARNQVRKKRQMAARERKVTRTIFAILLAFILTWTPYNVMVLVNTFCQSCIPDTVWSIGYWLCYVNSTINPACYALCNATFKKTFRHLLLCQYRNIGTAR
Voltage-gated potassium channel subunit beta-2 (Rattus norvegicus), sequence (P62483 whole entry, looked up): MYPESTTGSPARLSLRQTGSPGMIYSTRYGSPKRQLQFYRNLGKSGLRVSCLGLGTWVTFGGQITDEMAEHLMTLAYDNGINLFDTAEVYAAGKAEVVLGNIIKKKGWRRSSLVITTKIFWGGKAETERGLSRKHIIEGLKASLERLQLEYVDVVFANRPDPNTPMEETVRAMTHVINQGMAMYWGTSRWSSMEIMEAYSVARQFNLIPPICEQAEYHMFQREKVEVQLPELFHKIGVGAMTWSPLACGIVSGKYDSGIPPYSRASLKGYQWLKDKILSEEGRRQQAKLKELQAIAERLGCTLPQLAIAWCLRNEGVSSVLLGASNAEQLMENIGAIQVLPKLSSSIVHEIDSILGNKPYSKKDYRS

Structure (SMILES)	cell count [1]	inhibition [1]	inhibition of aggregation [2]	nuclei count [2] [%]	inhibition [3]	nuclei count [3] [%]	z-score [4, 14]	z-score [4, 15]	z-score [4, 16]	inhibition [5]	fluorescence slope [6]	NADPH fluorescence slope [7]	slope [8]	fluorescence slope [9]	outcome [10]	inhibition [11]	inhibition [12]	inhibition [13]
COc1ccc(Cn2c(N)c(C#N)c3nc4ccccc4nc32)cc1OC	497	2.3% (inactive)	12.4% (inactive)	100	-66.5% (inactive)	123	0.51	-0.363	-0.944	27.8% (inactive)	-0.285 (inactive)	-1.3e-05 (inactive)	0.00453 (inactive)	0.00496 (inactive)	inactive	2.2% (inactive)	15.4% (inactive)	14.9% (inactive)
CCCCOc1ccc(C(=O)Nc2ccc(N3CCN(C(C)=O)CC3)cc2)cc1	490	-7.3% (inactive)	0.5% (inactive)	104	-28.4% (inactive)	141	1.4	-2.16	0.274	5.95% (inactive)	-0.265 (inactive)	1.1e-05 (inactive)	0.00636 (inactive)	0.00551 (inactive)	inactive	3.64% (inactive)	6.98% (inactive)	2.99% (inactive)
Cc1cc(C)c2c(N)c(C(=O)c3ccccc3)oc2n1	544	-4.5% (inactive)	6.6% (inactive)	96.6	-33.5% (inactive)	134	-0.541	1.87	0.479	-3.95% (inactive)	-0.437 (inactive)	-2.9e-05 (inactive)	0.00545 (inactive)	0.00618 (inactive)	inactive	14.6% (inactive)	-2.38% (inactive)	-28.6% (inactive)
N#CC1=C(N)OC2=C(C(=O)CCC2)C1CCc1ccccc1 (configuration not stated)	620	2.3% (inactive)	21% (inactive)	110	-94.4% (inactive)	110	1.04	-0.525	-0.374	2.92% (inactive)	-0.527 (inactive)	-1.3e-05 (inactive)	0.00639 (inactive)	0.00745 (inactive)	inactive	33.2% (inactive)	7.7% (inactive)	15.7% (inactive)
CC(C)c1nc(NCC2CCCO2)c(C#N)c2c1COC(C)(C)C2 (configuration not stated)	354	-4.5% (inactive)	6.9% (inactive)	86.9	-236% (inactive)	132	-0.206	-0.66	-0.111	-8.59% (inactive)	-0.461 (inactive)	-9.6e-05 (inactive)	0.00432 (inactive)	0.00335 (inactive)	inactive	-3.7% (inactive)	20.5% (inactive)	25.1% (inactive)
CC(=O)Nc1ccc(-c2cc3ccccc3o2)cc1	572	-3.8% (inactive)	-5.2% (inactive)	112	11% (inactive)	138	-0.412	2.18	0.0674	-0.233% (inactive)	-0.468 (inactive)	-0.00011 (inactive)	0.00496 (inactive)	0.00556 (inactive)	inactive	17.4% (inactive)	-24.7% (inactive)	-112% (inactive)
COCCNC(=O)c1c(N)n(CCC2=CCCCC2)c2nc3ccccc3nc12	661	-11.4% (inactive)	-0.5% (inactive)	101	-22.2% (inactive)	149	1.39	-1.83	-0.195	20.2% (inactive)	-0.0792 (inactive)	-5.5e-06 (inactive)	0.00496 (inactive)	0.00724 (inactive)	inactive	25.3% (inactive)	6.4% (inactive)	8.21% (inactive)
Cc1cc(Cn2ccnc2)c(C)cc1Cn1ccnc1	637	-4.4% (inactive)	7.9% (inactive)	100	-55.4% (inactive)	124	-0.00236	1.89	-0.864	-7.67% (inactive)	-0.463 (inactive)	-0.000121 (inactive)	0.00445 (inactive)	0.0041 (inactive)	inactive	139% (active)	19.2% (inactive)	17.7% (inactive)
Cc1ccc(SCc2[nH]nc3c2C(c2ccc(C)o2)C(C#N)=C(N)O3)cc1 (configuration not stated)	571	-2.5% (inactive)	15.4% (inactive)	62.4	-2.7% (inactive)	91.7	-2.32	1.82	1.99	24% (inactive)	-0.515 (inactive)	-5.6e-05 (inactive)	0.0059 (inactive)	0.00561 (inactive)	inactive	25.7% (inactive)	-13.7% (inactive)	-11.1% (inactive)
Cc1nc(Sc2cccn2C)c(C(F)(F)F)c(=O)[nH]1	556	-4.5% (inactive)	4.3% (inactive)	96.7	-64.1% (inactive)	108	-1.97	0.557	2.32	1.9e-07% (inactive)	-0.447 (inactive)	-2.3e-05 (inactive)	0.00534 (inactive)	0.00695 (inactive)	inactive	12.2% (inactive)	13.1% (inactive)	3.1% (inactive)
CCOC(=O)c1[nH]c2cc(OC)c(OC)cc2c1NC(=O)C(C)N1CCN(Cc2ccccc2)CC1 (configuration not stated)	541	-4.7% (inactive)	10.2% (inactive)	106	-11.1% (inactive)	140	0.355	-0.877	-1.74	13.9% (inactive)	-0.0434 (active)	2.3e-06 (inactive)	0.00443 (inactive)	0.00565 (inactive)	inactive	19.7% (inactive)	-0.312% (inactive)	3.3% (inactive)
CCOC(=O)C1CCN(C(C)=C2C(=O)c3ccccc3C2=O)CC1	476	-0.3% (inactive)	-15.9% (inactive)	104	-21.4% (inactive)	95.3	-0.165	0.853	0.114	7.73% (inactive)	-0.418 (inactive)	-3.2e-05 (inactive)	0.00587 (inactive)	0.0035 (inactive)	inactive	25.7% (inactive)	6.04% (inactive)	16.6% (inactive)
C=CCSc1nnc2n(CCc3ccccc3)c(=O)c3c4c(sc3n12)COC(C)(C)C4	492	-1.7% (inactive)	3.5% (inactive)	115	-100% (inactive)	135	1.51	-1.62	-0.504	9.91% (inactive)	-0.35 (inactive)	-1.2e-05 (inactive)	0.00563 (inactive)	0.0058 (inactive)	inactive	28.7% (inactive)	0.226% (inactive)	-17.3% (inactive)
Cc1cn2c(-c3ccncc3)nnc2s1	443	-7.7% (inactive)	5.7% (inactive)	88.7	-73.4% (inactive)	142	1.88	0.607	-1.91	22.3% (inactive)	-0.491 (inactive)	-0.000121 (inactive)	0.0059 (inactive)	0.00508 (inactive)	inactive	-0.946% (inactive)	4.57% (inactive)	19.6% (inactive)
CCSc1nnc(NC(=O)C(CC)(C(F)(F)F)C(F)(F)F)s1	702	0.2% (inactive)	-6.4% (inactive)	106	-53.9% (inactive)	124	0.12	-0.276	0.239	-9.53% (inactive)	-0.447 (inactive)	-4.4e-05 (inactive)	0.00447 (inactive)	0.00559 (inactive)	inactive	21.1% (inactive)	-0.9% (inactive)	-31.4% (inactive)
CCOC(=O)CSC1=C(C#N)C(c2ccc(C)cc2)C(C(=O)OC)C(=O)N1 (configuration not stated)	643	4.3% (inactive)	-1.7% (inactive)	81.9	-39.2% (inactive)	133	0.598	0.472	-0.921	2.92% (inactive)	-0.474 (inactive)	-8.1e-06 (inactive)	0.00434 (inactive)	0.00679 (inactive)	inactive	6.69% (inactive)	-15.1% (inactive)	-12.7% (inactive)
CC(C)C(=O)N1CCN(c2nc(-c3ccccc3)c3c(c2C#N)CCCC3)CC1	615	-2.8% (inactive)	0.5% (inactive)	89.1	-17.1% (inactive)	122	0.333	0.332	-0.342	-7.67% (inactive)	-0.377 (inactive)	-9.2e-05 (inactive)	0.0045 (inactive)	0.00499 (inactive)	inactive	5.67% (inactive)	-7.38% (inactive)	17.9% (inactive)
Cc1cc(C)n(Cc2cc(C)c(Cn3nc(C)cc3C)cc2C)n1	622	0.2% (inactive)	15.4% (inactive)	102	-44.5% (inactive)	137	0.927	1.3	1.6	1.63% (inactive)	-0.434 (inactive)	-0.000128 (inactive)	0.00432 (inactive)	0.00602 (inactive)	inactive	-0.144% (inactive)	8.11% (inactive)	0.814% (inactive)
Cc1ccc(S(=O)(=O)N2CCN(c3nc(C(C)C)c4c(c3C#N)CC(C)(C)OC4)CC2)cc1	604	-7.5% (inactive)	-19.5% (inactive)	102	-19.5% (inactive)	120	0.934	0.596	-1.08	5.35% (inactive)	-0.441 (inactive)	-8.5e-05 (inactive)	0.00654 (inactive)	0.00645 (inactive)	inactive; toxic	-7.57% (inactive)	-1.31% (inactive)	44.4% (inactive)
